Source: PubChem BioAssay AID1159580 (chemical genetic matrix, 2015)
The campaign covered roughly 5,500 compounds. About 2,000 (36%) were called active. Another 18% or so got no clear call; they are omitted. Rule as the data show it: active = normalized growth mostly below about 0.91 (no sharp cut-off); inconclusive = no clear call, values can overlap the other calls; inactive = mostly above about 0.92. The list shows a part of the results.

Experiment: chemical genetic growth profiling, strain panel (AID 1159580);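 also: tested at 20 µM; growth read once vehicle control cultures reached saturation at 30 °C; 1 = growth at the plate median or of vehicle wells; lower values mean less growth of the strain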
Conditions: growth OD
[1] = S. cerevisiae deletion strains, locus YHR030C, strain SLT2, stronger effect = lower value
[2] = S. cerevisiae deletion strains, locus YHR079C, strain IRE1, stronger effect = lower value
[3] = S. cerevisiae deletion strains, locus YJL095W, strain BCK1, stronger effect = lower value
[4] = S. cerevisiae deletion strains, locus YJR066W, strain TOR1, stronger effect = lower value
[5] = S. cerevisiae deletion strains, locus YLR113W, strain HOG1, stronger effect = lower value
[6] = S. cerevisiae deletion strains, locus YNL183C, strain NPR1, stronger effect = lower value
[7] = S. cerevisiae deletion strains, locus YOR231W, strain MKK1, stronger effect = lower value
[8] = S. cerevisiae deletion strains, locus YPL256C, strain CLN2, stronger effect = lower value

Measured: normalized growth

Clc1ccc2c(c1)CCc1cccnc1C2=C1CCNCC1
inactive: [1] 0.968 | [2] 0.986 | [3] 1.04 | [4] 0.932 | [5] 1.03 | [6] 0.965 | [7] 0.992 | [8] 0.972

O=C1CCCCC/C=C/CCCCCCCCO1
inactive: S. cerevisiae deletion strains, locus YAL013W, strain DEP1, stronger effect = lower value 0.986 | S. cerevisiae deletion strains, locus YBR021W, strain FUR4, stronger effect = lower value 1.01 | S. cerevisiae deletion strains, locus YBR229C, strain ROT2, stronger effect = lower value 1 | S. cerevisiae deletion strains, locus YCL029C, strain bik1, stronger effect = lower value 1 | S. cerevisiae deletion strains, locus YDL035C, strain GPR1, stronger effect = lower value 0.988 | S. cerevisiae deletion strains, locus YDL074C, strain BRE1, stronger effect = lower value 0.949 | S. cerevisiae deletion strains, locus YDL101C, strain DUN1, stronger effect = lower value 0.994 | S. cerevisiae deletion strains, locus YDL134C, strain PPH21, stronger effect = lower value 0.999 | S. cerevisiae deletion strains, locus YDL185W, strain tfp1, stronger effect = lower value 0.999 | S. cerevisiae deletion strains, locus YDL192W, strain arf1, stronger effect = lower value 0.997 | S. cerevisiae deletion strains, locus YDR101C, strain arx1, stronger effect = lower value 0.979 | S. cerevisiae deletion strains, locus YDR150W, strain NUM1, stronger effect = lower value 1.01 | S. cerevisiae deletion strains, locus YDR162C, strain NBP2, stronger effect = lower value 1 | S. cerevisiae deletion strains, locus YDR318W, strain mcm21, stronger effect = lower value 0.985 | S. cerevisiae deletion strains, locus YDR388W, stronger effect = lower value 0.99 | S. cerevisiae deletion strains, locus YDR502C, strain sam2, stronger effect = lower value 0.969 | S. cerevisiae deletion strains, locus YEL061C, strain CIN8, stronger effect = lower value 0.999 | S. cerevisiae deletion strains, locus YER110C, stronger effect = lower value 0.992 | S. cerevisiae deletion strains, locus YER155C, strain BEM2, stronger effect = lower value 1 | S. cerevisiae deletion strains, locus YER167W, strain BCK2, stronger effect = lower value 0.974 | S. cerevisiae deletion strains, locus YGL078C, strain dbp3, stronger effect = lower value 1 | S. cerevisiae deletion strains, locus YGL086W, strain mad1, stronger effect = lower value 0.988 | S. cerevisiae deletion strains, locus YGL248W, strain PDE1, stronger effect = lower value 1 | S. cerevisiae deletion strains, locus YGR078C, strain PAC10, stronger effect = lower value 0.946 | S. cerevisiae deletion strains, locus YGR135W, strain pre9, stronger effect = lower value 0.956 | S. cerevisiae deletion strains, locus YGR229C, strain SMI1, stronger effect = lower value 0.893 | S. cerevisiae deletion strains, locus YGR252W, strain gcn5, stronger effect = lower value 0.999 | [1] 0.999 | S. cerevisiae deletion strains, locus YHR079C, strain IRE1 (second series), stronger effect = lower value 0.995 | S. cerevisiae deletion strains, locus YHR094C, strain hxt1, stronger effect = lower value 0.997 | S. cerevisiae deletion strains, locus YHR129C, strain ARP1, stronger effect = lower value 0.988 | S. cerevisiae deletion strains, locus YHR200W, strain rpn10, stronger effect = lower value 1 | S. cerevisiae deletion strains, locus YIL066C, strain RNR3, stronger effect = lower value 0.985 | S. cerevisiae deletion strains, locus YIL073C, strain SPO22, stronger effect = lower value 1.01 | S. cerevisiae deletion strains, locus YIL125W, strain kgd1, stronger effect = lower value 0.985 | S. cerevisiae deletion strains, locus YIR030C, strain dcg1, stronger effect = lower value 1 | [3] 0.924 | S. cerevisiae deletion strains, locus YJL134W, strain LCB3, stronger effect = lower value 1 | S. cerevisiae deletion strains, locus YJL168C, strain set2, stronger effect = lower value 0.988 | S. cerevisiae deletion strains, locus YJL187C, strain SWE1 (second series), stronger effect = lower value 1 | S. cerevisiae deletion strains, locus YJR043C, strain POL32, stronger effect = lower value 0.953 | S. cerevisiae deletion strains, locus YJR075W, strain HOC1, stronger effect = lower value 0.944 | S. cerevisiae deletion strains, locus YKL009W, strain mrt4, stronger effect = lower value 1.01 | S. cerevisiae deletion strains, locus YKL068W, stronger effect = lower value 1 | S. cerevisiae deletion strains, locus YKL085W, strain MDH1 (second series), stronger effect = lower value 1.01 | S. cerevisiae deletion strains, locus YKL085W, strain MDH1, stronger effect = lower value 1.01 | S. cerevisiae deletion strains, locus YKL190W, strain CNB1, stronger effect = lower value 1 | S. cerevisiae deletion strains, locus YKR001C, strain vps1, stronger effect = lower value 0.948 | S. cerevisiae deletion strains, locus YLR039C, strain RIC1, stronger effect = lower value 0.869 | S. cerevisiae deletion strains, locus YLR058C, strain SHM2, stronger effect = lower value 1 | S. cerevisiae deletion strains, locus YLR102C, strain apc9, stronger effect = lower value 0.997 | S. cerevisiae deletion strains, locus YLR262C, strain YPT6, stronger effect = lower value 0.859 | S. cerevisiae deletion strains, locus YLR268W, strain sec22, stronger effect = lower value 0.975 | S. cerevisiae deletion strains, locus YLR330W, strain CHS5, stronger effect = lower value 1.01 | S. cerevisiae deletion strains, locus YLR342W, strain FKS1 (second series), stronger effect = lower value 0.968 | S. cerevisiae deletion strains, locus YLR371W, strain rom2, stronger effect = lower value 0.999 | S. cerevisiae deletion strains, locus YLR418C, strain cdc73, stronger effect = lower value 0.848 | S. cerevisiae deletion strains, locus YML016C, strain PPZ1, stronger effect = lower value 1.01 | S. cerevisiae deletion strains, locus YML032C, strain rad52, stronger effect = lower value 0.983 | S. cerevisiae deletion strains, locus YML124C, strain tub3, stronger effect = lower value 0.995 | S. cerevisiae deletion strains, locus YMR078C, strain ctf18, stronger effect = lower value 0.99 | S. cerevisiae deletion strains, locus YMR223W, strain ubp8, stronger effect = lower value 0.973 | S. cerevisiae deletion strains, locus YMR263W, strain SAP30, stronger effect = lower value 0.97 | S. cerevisiae deletion strains, locus YMR307W, strain GAS1, stronger effect = lower value 0.898 | S. cerevisiae deletion strains, locus YNL067W, strain RPL9B, stronger effect = lower value 1.01 | S. cerevisiae deletion strains, locus YNL128W, strain TEP1, stronger effect = lower value 0.978 | S. cerevisiae deletion strains, locus YNL153C, strain GIM3, stronger effect = lower value 0.972 | S. cerevisiae deletion strains, locus YNL233W, strain BNI4, stronger effect = lower value 0.943 | S. cerevisiae deletion strains, locus YNL250W, strain rad50, stronger effect = lower value 0.99 | S. cerevisiae deletion strains, locus YNL271C, strain bni1, stronger effect = lower value 0.991 | S. cerevisiae deletion strains, locus YNL298W, strain CLA4, stronger effect = lower value 0.993 | S. cerevisiae deletion strains, locus YNL307C, strain MCK1, stronger effect = lower value 0.958 | S. cerevisiae deletion strains, locus YNL322C, strain KRE1, stronger effect = lower value 1 | S. cerevisiae deletion strains, locus YNR052C, strain pop2, stronger effect = lower value 1.01 | S. cerevisiae deletion strains, locus YOL006C, strain TOP1, stronger effect = lower value 0.936 | S. cerevisiae deletion strains, locus YOL012C, strain htz1 0.561 | S. cerevisiae deletion strains, locus YOL147C, strain pex11, stronger effect = lower value 1.01 | S. cerevisiae deletion strains, locus YOR061W, strain CKA2, stronger effect = lower value 1.01 | S. cerevisiae deletion strains, locus YOR069W, strain VPS5, stronger effect = lower value 1 | S. cerevisiae deletion strains, locus YOR136W, strain idh2, stronger effect = lower value 0.992 | S. cerevisiae deletion strains, locus YOR144C, strain elg1, stronger effect = lower value 1 | S. cerevisiae deletion strains, locus YOR184W, strain ser1, stronger effect = lower value 0.955 | S. cerevisiae deletion strains, locus YOR316C, strain cot1, stronger effect = lower value 0.999 | S. cerevisiae deletion strains, locus YPL055C, strain LGE1, stronger effect = lower value 0.996 | S. cerevisiae deletion strains, locus YPL241C, strain CIN2, stronger effect = lower value 1.01 | S. cerevisiae deletion strains, locus YPR119W, strain clb2, stronger effect = lower value 0.994 | S. cerevisiae deletion strains, locus YPR141C, strain kar3, stronger effect = lower value 0.991 | S. cerevisiae deletion strains, locus YPR163C, strain tif3, stronger effect = lower value 1.01 | S. cerevisiae deletion strains, locus YPR167C, strain met16, stronger effect = lower value 1 | S. cerevisiae deletion strains, strain wtn01, stronger effect = lower value 0.96 | S. cerevisiae strains, strain wild type, stronger effect = lower value 0.97

COC(=O)[C@@H]1C[C@H](OC(C)=O)C(=O)[C@H]2[C@@]1(C)CC[C@H]1C(=O)O[C@H](c3ccoc3)C[C@]21C
inactive: [1] 1 | [2] 0.994 | [3] 1 | [4] 0.936 | [5] 1.03 | [6] 0.957 | [7] 0.985 | [8] 1.01
